Our source for the composite z-score and z-score values is PubChem BioAssay.

In assay [1] the test system is Wnt5a (protein binding on small-molecule microarray). The assay is described as follows: Wnt5a binders on small-molecule microarray, primary screen, biophysical, 635/667 nm fluorescence (AID 1142).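 Note: fluorescence read at 667 nm with signal to noise per printed feature.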 The following applies: 635 nm fluorescence, higher = more signal.
Assay [2] can be described thus: cell viability in Huh7 cells, primary screen, cytotoxicity control for HCV replication inhibitor project, CellTiter-Glo luminescence, basal, 48 h (AID 1143).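 Note: Huh7 hepatoma cells carrying a hepatitis C replication reporter with no stimulus; test concentration not given here.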 The following applies: Huh7 HCV replicon, higher = more signal, called active from +8 up or from −8 down. (In general: Cellular ATP, detected with luciferase, serves as a proxy for viable cell number.)
The nature of assay [3]: P. aeruginosa biofilm formation inhibitors, primary screen, PAO1 strain, BacTiter-Glo luminescence, LB-PBS (AID 1144). The following applies: 12 h, higher = more signal.
Assay [4] in a line: CREB reporter modulators without forskolin, primary screen, cell-based, PC12, CRE-LacZ reporter, unstimulated (AID 1145). The note with it: no forskolin, luminescence, 4.5 h, higher = more signal, called active from +8 up or from −8 down.
Assay [5] in a line: CREB reporter modulators under forskolin, primary screen, cell-based, PC12, CRE-LacZ reporter, forskolin-stimulated (AID 1146).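 Note: PC12 cells with 6xCRE LacZ reporter stimulated by forskolin 10 µM; beta-galactosidase reporter signal reflecting CREB driven transcription.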 The note with it: luminescence, 4.5 h, higher = more signal, called active from +8 up or from −8 down.
Assay [6] deals with Streptavidin (Streptomyces avidinii) (UniProt P22629). Briefly: streptavidin binders on small-molecule microarray, primary screen, artefact control for SMM compound annotation, biophysical, 635/667 nm fluorescence (AID 1147).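 Note: signal reflects streptavidin binding to arrayed compounds as a control protein.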 The following applies: streptavidin binding, higher = more signal.
Streptavidin (Streptomyces avidinii), sequence (P22629 whole entry, looked up): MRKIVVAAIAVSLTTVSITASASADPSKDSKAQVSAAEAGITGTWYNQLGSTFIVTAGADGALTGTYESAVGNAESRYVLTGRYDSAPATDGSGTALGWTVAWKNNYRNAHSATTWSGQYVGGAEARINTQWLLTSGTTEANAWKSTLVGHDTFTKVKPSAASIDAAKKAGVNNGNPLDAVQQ
Assay [7] can be described thus: small-molecule binders of probe aInhba, primary screen, biochemical, small-molecule microarray, 635/667 nm fluorescence (AID 1148).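 Note: score merges 667nm spot fluorescence with signal-to-noise for antibody binding to printed compounds.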 The note with it: higher = more signal.
Assay [8] deals with Torsin-1A (Homo sapiens) (UniProt O14656). Briefly: torsin A binders from cell lysate, primary screen, small-molecule microarray, wild-type, 635/667 nm (AID 1149). The note with it: COS7 hTOR1A-WT lysate, 635 nm fluorescence, higher = more signal.
Torsin-1A (Homo sapiens), sequence (O14656 whole entry, looked up): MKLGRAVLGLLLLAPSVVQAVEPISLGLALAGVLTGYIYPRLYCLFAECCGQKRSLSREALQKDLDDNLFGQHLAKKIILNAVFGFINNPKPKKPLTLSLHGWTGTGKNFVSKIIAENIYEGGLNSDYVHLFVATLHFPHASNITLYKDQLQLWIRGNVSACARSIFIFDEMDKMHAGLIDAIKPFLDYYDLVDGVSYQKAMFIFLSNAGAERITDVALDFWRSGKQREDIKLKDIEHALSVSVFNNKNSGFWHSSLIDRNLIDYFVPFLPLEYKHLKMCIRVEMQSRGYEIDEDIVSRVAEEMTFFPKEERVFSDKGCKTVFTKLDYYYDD
Assay [9] shares this target. Briefly: small-molecule binders of mutant TOR1A in lysate, primary screen, cell lysate, small-molecule microarray, COS7 lysate, 635/667 nm fluorescence (AID 1150).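 Note: score pools 667 nm emission and signal to noise measuring lysate protein binding.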 The note with it: COS7 hTOR1A mutant lysate, 635 nm fluorescence, higher = more signal.
Assay [10] deals with Sonic hedgehog protein (Shh). Briefly: small-molecule binders of Shh protein, primary screen, biochemical, small-molecule microarray, 635/667 nm fluorescence (AID 1151).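 Note: Shh protein binding to compounds spotted on small-molecule microarray slides; score combines spot fluorescence intensity with signal-to-noise across triplicate slides.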 The following applies: small-molecule microarray binding, 635 nm fluorescence; higher = more signal.
Assay [11] is described as follows: E. coli DRC41 culture turbidity changes, primary screen, E. coli filamentation inducer project, strain DRC41, OD650, 48 h (AID 1152).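 Note: E. coli MC1000 strain DRC41 lacking acrAB efflux pump and sulA.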 The note with it: E. coli DRC41 (acrAB sulA), higher = more signal, called active from +8 up or from −8 down.
Assay [12] in a line: small-molecule binders of probe aLefty1, primary screen, biochemical, small-molecule microarray, 635/667 nm fluorescence (AID 1153).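 Note: score merges spot fluorescence with signal-to-noise ratio from the scanned slide images.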 The following applies: higher = more signal.
Assay [13] is described as follows: PSAC antagonists in infected red cells, primary screen, cell-based, P. falciparum Indochina, OD700, 1 h (AID 1154). The note with it: P. falciparum Indochina infected RBC osmotic lysis, higher = more signal, called active from +8 up or from −8 down.
Assay [14] can be described thus: PSAC antagonists in infected red cells, primary screen, cell-based, P. falciparum Indochina, OD700, 2 h (AID 1155).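 Note: lysis reports solute entry through the parasite surface anion channel PSAC; channel blockers reduce lysis of infected cells.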 The note with it: P. falciparum Indochina infected erythrocytes, osmotic lysis OD700; higher = more signal, called active from +8 up or from −8 down.
Assay [15] in a line: osmotic lysis modulators in infected erythrocytes, primary screen, PSAC antagonist project, cell-based, P. falciparum Indochina, OD700, 3 h (AID 1156). The note with it: higher = more signal, called active from +8 up or from −8 down.
Assay [16] can be described thus: PSAC antagonists in infected red cells, primary screen, cell-based, P. falciparum Indochina, OD700, 18 h (AID 1157). The following applies: P. falciparum Indochina infected erythrocytes, osmotic lysis OD700, 18 h; higher = more signal, called active from +8 up or from −8 down.
Assay [17] can be described thus: modulators of S6 phosphorylation in cells, primary screen, cell-based, A549, cytoblot, luminescence, serum-stimulated (AID 1158).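 Note: serum-stimulated A549 lung adenocarcinoma cells; signal is phosphorylated S6 detected by cytoblot immunostaining with HRP secondary.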 The following applies: A549 phospho-S6 cytoblot, 5 h, higher = more signal.
The target of assay [18] is NADPH oxidase 2 (Homo sapiens) (UniProt P04839). Briefly: NOX2-dependent H2O2 signal modulators, primary screen, NOX inhibitor project, cell-based, HEK293-NOX2, PMA-stimulated, Amplex Red fluorescence (AID 1159). Note: test concentration not given here. The following applies: 45 min, higher = more signal, called active from +8 up or from −8 down.
NADPH oxidase 2 (Homo sapiens), sequence (P04839 whole entry, looked up): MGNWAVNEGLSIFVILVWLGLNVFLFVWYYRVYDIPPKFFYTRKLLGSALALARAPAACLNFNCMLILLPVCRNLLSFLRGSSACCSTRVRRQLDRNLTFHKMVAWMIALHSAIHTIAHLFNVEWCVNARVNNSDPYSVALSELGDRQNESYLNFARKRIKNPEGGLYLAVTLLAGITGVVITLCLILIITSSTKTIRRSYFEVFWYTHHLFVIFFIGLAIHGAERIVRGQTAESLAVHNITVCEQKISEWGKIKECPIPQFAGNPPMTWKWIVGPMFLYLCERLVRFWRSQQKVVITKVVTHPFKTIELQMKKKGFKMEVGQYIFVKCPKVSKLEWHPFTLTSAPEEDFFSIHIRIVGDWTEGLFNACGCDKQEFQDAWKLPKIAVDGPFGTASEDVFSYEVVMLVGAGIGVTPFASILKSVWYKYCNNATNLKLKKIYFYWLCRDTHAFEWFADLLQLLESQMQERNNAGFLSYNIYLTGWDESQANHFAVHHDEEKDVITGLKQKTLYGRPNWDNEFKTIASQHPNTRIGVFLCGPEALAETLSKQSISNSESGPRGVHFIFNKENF
The target in assay [19] is NADPH oxidase 4 (Homo sapiens) (UniProt Q9NPH5). The assay is described as follows: NOX4-dependent H2O2 signal modulators, primary screen, NOX inhibitor project, cell-based, HEK293-NOX4, tetracycline-induced, Amplex Red fluorescence (AID 1160). The following applies: 45 min, higher = more signal, called active from +8 up or from −8 down.
NADPH oxidase 4 (Homo sapiens), sequence (Q9NPH5 whole entry, looked up): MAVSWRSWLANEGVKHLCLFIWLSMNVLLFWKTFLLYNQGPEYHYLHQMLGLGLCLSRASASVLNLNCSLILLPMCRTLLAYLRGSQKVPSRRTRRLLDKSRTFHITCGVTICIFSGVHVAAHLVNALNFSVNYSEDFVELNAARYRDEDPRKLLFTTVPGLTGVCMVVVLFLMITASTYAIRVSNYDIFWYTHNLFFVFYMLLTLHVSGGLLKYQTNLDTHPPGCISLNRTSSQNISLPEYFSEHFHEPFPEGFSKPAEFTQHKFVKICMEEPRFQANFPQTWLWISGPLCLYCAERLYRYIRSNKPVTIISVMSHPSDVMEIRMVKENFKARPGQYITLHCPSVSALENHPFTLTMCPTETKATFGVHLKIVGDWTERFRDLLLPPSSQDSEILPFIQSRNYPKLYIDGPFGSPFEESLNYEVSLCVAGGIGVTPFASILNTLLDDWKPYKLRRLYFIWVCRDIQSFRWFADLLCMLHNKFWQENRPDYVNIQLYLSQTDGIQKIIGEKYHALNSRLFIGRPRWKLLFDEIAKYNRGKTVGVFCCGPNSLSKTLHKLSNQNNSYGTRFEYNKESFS
The target in assay [20] is NADPH oxidase 5 (Homo sapiens) (UniProt Q96PH1). Briefly: NOX5-dependent H2O2 signal modulators, primary screen, NOX inhibitor project, cell-based, HEK293-NOX5, Amplex Red fluorescence (AID 1161). The following applies: HEK293-NOX5, ionomycin, 45 min, higher = more signal.
NADPH oxidase 5 (Homo sapiens), sequence (Q96PH1 whole entry, looked up): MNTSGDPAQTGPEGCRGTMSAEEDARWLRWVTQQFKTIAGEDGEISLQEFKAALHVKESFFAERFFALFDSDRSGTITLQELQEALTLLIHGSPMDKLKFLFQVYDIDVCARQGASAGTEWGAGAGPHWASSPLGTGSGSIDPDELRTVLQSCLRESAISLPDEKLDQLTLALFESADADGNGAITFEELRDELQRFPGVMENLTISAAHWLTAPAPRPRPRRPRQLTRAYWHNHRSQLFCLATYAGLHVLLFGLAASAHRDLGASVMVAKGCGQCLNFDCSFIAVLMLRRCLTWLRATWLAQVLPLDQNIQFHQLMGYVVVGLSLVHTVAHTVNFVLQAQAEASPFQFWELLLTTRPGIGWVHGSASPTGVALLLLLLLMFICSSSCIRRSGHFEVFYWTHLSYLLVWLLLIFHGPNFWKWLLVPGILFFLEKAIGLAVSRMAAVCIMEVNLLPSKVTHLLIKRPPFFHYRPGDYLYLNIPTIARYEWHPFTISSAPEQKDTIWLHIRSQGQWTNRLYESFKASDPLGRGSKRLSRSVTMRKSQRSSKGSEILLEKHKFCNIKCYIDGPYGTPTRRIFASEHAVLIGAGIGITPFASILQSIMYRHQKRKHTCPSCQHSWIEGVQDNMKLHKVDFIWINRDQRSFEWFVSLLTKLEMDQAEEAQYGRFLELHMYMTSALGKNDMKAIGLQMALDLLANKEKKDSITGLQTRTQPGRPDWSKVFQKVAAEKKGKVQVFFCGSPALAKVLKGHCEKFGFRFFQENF

SMILES strings stand for the structures. Activity calls are given as the source filed them. Unless noted, the rule behind the calls is not given here.

On to `Cc1ccc(/C=C/C=O)cc1`, for which the composite z-score in assay [1] is -0.355; in assay [6], -0.461; in assay [7] it was -0.176; in the assay with Torsin-1A (Homo sapiens) [8], -1.39; with Torsin-1A (Homo sapiens) [9], -0.357; in [10], -0.327. Also, in assay [12], the composite z-score was -0.22. The z-score was 0.0606 (inactive) in [2]; 0.38 (inactive) in assay [3]; -0.141 (inactive) in assay [4]; 0.243 (inactive) in [5]; 1.24 (inactive) in [11]; 0.248 (inactive) in assay [13]. Besides, the z-score in assay [14] is 0.0672 (inactive); in [15], -0.0637 (inactive); in assay [16], 0.0324 (inactive); in assay [17], -0.139; in assay [18] it was -0.225 (inactive); in [19], -0.104 (inactive). Also, the z-score in assay [20] came out at 1.17.
Take `NC(=O)[C@@H]1[C@H]2C(=O)O[C@H](c3ccccc3)[C@H](c3ccccc3)N2[C@H](c2ccc(OCCO)cc2)[C@@]12C(=O)Nc1ccc(C#CC3=CCCCC3)cc12`: the composite z-score is 0.0384 in assay [1]; 0.778 in assay [6]; 0.0047 in assay [7]; 0.618 with Torsin-1A (Homo sapiens) [8]; 0.817 with Torsin-1A (Homo sapiens) [9]; 1.24 in [10]. In addition, the composite z-score in assay [12] came to 0.189. In addition, the z-score in assay [2] was -6.11 (inactive); in assay [3], -1.74 (inactive); in [4] it was -1.28 (inactive); in assay [5], -0.546 (inactive); in [11], 1.96 (inactive); in assay [13], 3 (inactive). Besides, the z-score in assay [14] was 0.651 (inactive); in assay [15] it was -1.59 (inactive); in [16], -0.198 (inactive); in assay [17] it was 1.1; in [18], 0.814 (inactive); in assay [19] it was 0.68 (inactive). In assay [20], this compound had a z-score of 2.3.
Consider `COc1ccc([Si](C)(C)[C@H]2[C@H](CCO)O[C@@]3(C(=O)N(Cc4ccccc4)c4ccc(N5CCCCC5=O)cc43)[C@@H]2C)cc1`, for which the composite z-score in assay [1] was 0.116; in assay [6], 0.381; in assay [7], -0.118; with Torsin-1A (Homo sapiens) [8], 0.23; with Torsin-1A (Homo sapiens) [9] it was 1.67; in assay [10] it was 0.929. In addition, in assay [12], the composite z-score was determined as 0.0844. In addition, the z-score is -7.68 (inactive) in assay [2]; -1.98 (inactive) in assay [3]; 4.22 (inactive) in assay [4]; -1.16 (inactive) in [5]; 0.663 (inactive) in assay [11]; 6.61 (inactive) in [13]. Besides, the z-score in assay [14] was 2.24 (inactive); in assay [15], 1.45 (inactive); in assay [16] it was 1.72 (inactive); in [17] it was 0.204; in assay [18] it was -1.16 (inactive); in assay [19] it was 0.636 (inactive). The same compound displayed a z-score in [20] of 1.81.
Take `COC(=O)[C@@]1(Cc2ccccc2)[C@H]2c3cc(C(=O)N(C)C)n(CCc4c[nH]c5ccc(O)cc45)c3C[C@H]2CN1C(=O)c1ccccc1`: the composite z-score in assay [1] is 0.0434; in assay [6], 0.0497; in [7], 0.0878; in the assay with Torsin-1A (Homo sapiens) [8], -0.343; with Torsin-1A (Homo sapiens) [9] it was 0.604; in assay [10] it was 0.647. Besides, the composite z-score in assay [12] is -0.0831. Also, the z-score in assay [2] was -1.51 (inactive); in assay [3] it was 0.562 (inactive); in assay [4], 0.0041 (inactive); in assay [5] it was 0.1 (inactive); in [11], 0.263 (inactive); in assay [13], 7.05 (inactive). The z-score in [14] is -0.38 (inactive); in assay [15] it was 0.102 (inactive); in assay [16], -1.32 (inactive); in assay [17], 1.82; in [18] it was -2.52 (inactive); in [19], -7 (inactive). This compound came in with a z-score in [20] of -2.41.
Take `CC(C)[C@@H](C(=O)O)n1cc(C2(O)CCCCC2)nn1`: the composite z-score is 0.265 in assay [1]; 0.306 in [6]; -0.101 in assay [7]; -0.0244 in the assay with Torsin-1A (Homo sapiens) [8]; 0.404 with Torsin-1A (Homo sapiens) [9]; 0.151 in assay [10]. For the same compound, the composite z-score in assay [12] is -0.188. Besides, the z-score is -0.671 (inactive) in assay [2]; -0.78 (inactive) in assay [3]; -0.23 (inactive) in assay [4]; -0.669 (inactive) in assay [5]; -0.0464 (inactive) in [11]; -0.477 (inactive) in [13]. Besides, the z-score in [14] is -0.436 (inactive); in assay [15], -2.15 (inactive); in assay [16], -0.89 (inactive); in assay [17], 0.0556; in assay [18], -1.09 (inactive); in assay [19] it was -0.176 (inactive). This compound gave a z-score in assay [20] of -0.658.
Regarding `CCOc1cc(C(O)C2C=CC3C(=O)N(c4ccccc4)C(=O)C3N2Nc2ccc(C(C)C)cc2)ccc1O` (stereo not given), the composite z-score is 0.12 in [1]; 0.809 in assay [6]; -0.0375 in assay [7]; 0.159 in the assay with Torsin-1A (Homo sapiens) [8]; 0.57 with Torsin-1A (Homo sapiens) [9]; 0.323 in assay [10]. Also, in assay [12], the composite z-score is 0.469. For the same compound, the z-score was -1.15 (inactive) in assay [2]; -0.941 (inactive) in assay [3]; 1.96 (inactive) in [4]; 0.193 (inactive) in assay [5]; -1.97 (inactive) in [11]; 11.5 (active) in assay [13]. The z-score in [14] was 1.8 (inactive); in [15], 1.74 (inactive); in assay [16] it was 1.42 (inactive); in assay [17], -0.729; in assay [18], -3.06 (inactive); in [19], -4.82 (inactive). This compound also came in with a z-score in assay [20] of -5.07.
For the compound `COCCCNC(=O)[C@]1(Cc2ccccc2)N=C(c2ccc(OCCCO)cc2)O[C@@H]1c1ccccc1CN=[N+]=[N-]`, the composite z-score in assay [1] was 0.703; in assay [6] it was 1.31; in assay [7], 0.491; with Torsin-1A (Homo sapiens) [8], 0.52; in the assay with Torsin-1A (Homo sapiens) [9] it was 0.82; in assay [10], -0.147. Moreover, in [12], the composite z-score turned out to be 0.401. Moreover, the z-score in assay [2] was -3.68 (inactive); in assay [3], -0.0105 (inactive); in [4], -0.09 (inactive); in assay [5] it was -1.03 (inactive); in [11], 1.41 (inactive); in assay [13], 27.1 (active). In addition, the z-score in [14] is 18.1 (active); in [15] it was 1.44 (inactive); in assay [16], 2.62 (inactive); in [17], 2.35; in assay [18], -0.158 (inactive); in assay [19], 1.26 (inactive). In addition, the z-score in assay [20] was 2.44.
Take `CCCNC(=O)[C@@]1(Sc2ccc(C)cc2)CC(=O)N(Cc2ccccc2C(F)(F)F)[C@@H]1c1ccc(CO)cc1I`: the composite z-score in [1] is 0.168; in [6], 1.17; in [7] it was -0.0405; with Torsin-1A (Homo sapiens) [8], 1.26; in the assay with Torsin-1A (Homo sapiens) [9], 1.47; in [10] it was 1.88. The same compound showed a composite z-score in assay [12] of 0.0999. The z-score was -4.54 (inactive) in assay [2]; -0.376 (inactive) in assay [3]; -0.231 (inactive) in [4]; -0.0562 (inactive) in assay [5]; 0.0676 (inactive) in assay [11]; 5.14 (inactive) in assay [13]. Further, the z-score in [14] is 0.0162 (inactive); in assay [15] it was 0.378 (inactive); in assay [16] it was -1.95 (inactive); in assay [17], 2.26; in assay [18], 0.781 (inactive); in assay [19], -2 (inactive). Further, in assay [20], the z-score was -0.0781.
